Assay [1] can be described thus: ATG_GLI_CIS: Attagene CIS-FACTORIAL HepG2 Assay for human Zinc Finger Protein GLI1 (AID 2282945). Particulars: HepG2, Attagene cis-factorial reporter mRNA, GLI element; actives raise or lower the signal. The essentials: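 Bidirectional curve fits relative to DMSO, using reporter mRNA levels from RT-PCR plus capillary electrophoresis. Cells were HepG2 transiently carrying cis-regulated reporter constructs, harvested 24 h after dosing.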

Assay [2] deals with Bile acid receptor (Homo sapiens) (UniProt Q96RI1). In words: ATG_IR1_CIS: Attagene CIS-FACTORIAL HepG2 Assay for human Nuclear Receptor Subfamily 1 Group H Member 4 (NR1H4), IR1 submotif (AID 2282946). Conditions: IR1 reporter transcription, actives raise or lower the signal. The essentials: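 Cells (human HepG2) carry transiently transfected cis-promoter reporter transcription units. Compounds are incubated 24 h, total RNA is reverse-transcribed and amplified, and labelled fragments are resolved by capillary electrophoresis. Curves use DMSO as baseline.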
Sequence of Bile acid receptor (Homo sapiens) (Q96RI1 whole entry, looked up, the tested form may be a part): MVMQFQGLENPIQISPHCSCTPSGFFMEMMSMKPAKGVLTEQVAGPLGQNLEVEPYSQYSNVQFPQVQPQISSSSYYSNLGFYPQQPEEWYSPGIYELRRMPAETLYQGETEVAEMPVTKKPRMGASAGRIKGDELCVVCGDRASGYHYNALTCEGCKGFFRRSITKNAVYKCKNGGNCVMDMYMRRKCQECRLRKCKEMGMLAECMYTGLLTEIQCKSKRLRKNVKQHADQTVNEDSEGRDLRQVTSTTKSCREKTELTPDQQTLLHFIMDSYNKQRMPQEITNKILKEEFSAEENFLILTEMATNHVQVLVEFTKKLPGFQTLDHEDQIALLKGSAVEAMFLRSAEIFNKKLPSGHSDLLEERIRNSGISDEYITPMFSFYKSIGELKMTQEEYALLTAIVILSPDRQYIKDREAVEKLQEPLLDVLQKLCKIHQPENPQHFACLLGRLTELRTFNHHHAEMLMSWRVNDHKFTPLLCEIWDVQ

Assay [3] is described as follows: ATG_GRE_CIS: Attagene CIS-FACTORIAL HepG2 Assay for human Glucocorticoid Response Elements (GRE) (AID 2282947). Conditions: HepG2 GRE cis-reporter, Attagene multiplex mRNA; actives raise or lower the signal. The procedure, abridged:
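Transient MRTU transfection of human HepG2 liver cells; cis-regulated reporters report endogenous factors. 24 h dosing → RNA isolation → RT-PCR → 6-FAM primer extension → HpaI cut → CE fragment analysis. Bidirectional fit, DMSO negative control.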

The nature of assay [4]: ATG_ISRE_CIS: Attagene CIS-FACTORIAL HepG2 Assay for human Interferon Regulatory Factor 1 (IRF1) binding to an Interferon-Stimulated Response Element (ISRE) (AID 2282948). Particulars: HepG2 ISRE cis-reporter (Attagene), mRNA transcription readout; actives raise or lower the signal. The essentials: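 Cell-based cis-reporter assay; HepG2; 24 h exposure; reporter mRNA by RT-PCR plus capillary electrophoresis fluorescence; activity in either direction scored relative to DMSO.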

Assay [5] is described as follows: ATG_M_32_CIS: Attagene CIS-FACTORIAL HepG2 Assay for M32 Transcription Factor (Internal Marker) (AID 2282949).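 Note: background control marker of the multiplexed CIS panel rather than a real target.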 Particulars: HepG2 Attagene cis-factorial M32 reporter, mRNA; actives raise or lower the signal. The procedure, abridged: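 Fluorescent capillary electrophoresis peaks of HpaI-digested, FAM-labelled RT-PCR reporter products give the signal. Source: transiently transfected human liver HepG2 cells, 24 h after chemical dosing; bidirectional fitting against DMSO.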

Assay [6] can be described thus: ATG_M_06_CIS: Attagene CIS-FACTORIAL HepG2 Assay for M06 Transcription Factor (Internal Marker) (AID 2282950). Conditions: HepG2 Attagene CIS-FACTORIAL M06 internal marker reporter; actives raise or lower the signal. The procedure, abridged: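 Fluorescence-labelled RT-PCR products from cis-promoter reporter units, cut with HpaI and resolved by capillary electrophoresis, give the signal. Cells are human HepG2, dosed for 24 h. Serves as background control, fitted relative to DMSO.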

Assay [7] deals with Hypoxia-inducible factor 1-alpha (Homo sapiens) (UniProt Q16665). As to the kind of experiment: ATG_HIF1a_CIS: Attagene CIS-FACTORIAL HepG2 Assay for human Hypoxia Inducible Factor 1 (HIF1A) (AID 2282951). Particulars: HepG2 Attagene cis-factorial HIF1a reporter transcription; actives raise or lower the signal. The procedure, abridged: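 In this multiplexed cell assay, HepG2 cells bearing transfected cis reporters are dosed for 24 h and reporter mRNA is read by RT-PCR plus capillary electrophoresis; signal increases and decreases are both scored against DMSO.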
Sequence of Hypoxia-inducible factor 1-alpha (Homo sapiens) (Q16665 whole entry, looked up): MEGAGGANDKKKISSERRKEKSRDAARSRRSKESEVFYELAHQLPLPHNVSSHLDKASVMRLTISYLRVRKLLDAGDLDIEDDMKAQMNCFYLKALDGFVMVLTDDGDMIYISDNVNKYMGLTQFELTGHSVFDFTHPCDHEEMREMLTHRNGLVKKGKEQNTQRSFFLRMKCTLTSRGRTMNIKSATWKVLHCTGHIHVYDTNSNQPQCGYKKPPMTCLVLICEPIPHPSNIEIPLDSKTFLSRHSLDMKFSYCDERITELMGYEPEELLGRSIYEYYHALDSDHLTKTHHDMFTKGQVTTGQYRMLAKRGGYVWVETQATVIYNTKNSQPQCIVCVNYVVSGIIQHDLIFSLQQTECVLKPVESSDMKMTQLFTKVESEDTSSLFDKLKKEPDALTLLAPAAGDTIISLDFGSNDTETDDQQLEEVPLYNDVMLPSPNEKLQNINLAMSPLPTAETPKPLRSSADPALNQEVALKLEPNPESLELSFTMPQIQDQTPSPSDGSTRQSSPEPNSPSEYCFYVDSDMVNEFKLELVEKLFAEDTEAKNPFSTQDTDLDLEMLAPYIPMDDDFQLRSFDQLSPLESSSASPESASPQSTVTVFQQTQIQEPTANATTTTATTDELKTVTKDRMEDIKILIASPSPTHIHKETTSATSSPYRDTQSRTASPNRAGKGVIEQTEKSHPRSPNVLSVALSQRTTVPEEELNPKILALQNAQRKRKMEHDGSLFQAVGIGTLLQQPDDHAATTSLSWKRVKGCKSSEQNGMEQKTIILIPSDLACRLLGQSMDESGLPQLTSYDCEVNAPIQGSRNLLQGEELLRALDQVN

For assay [8], the target named is Hepatocyte nuclear factor 6 (Homo sapiens) (UniProt Q9UBC0). In words: ATG_HNF6_CIS: Attagene CIS-FACTORIAL HepG2 Assay for human Hepatocyte Nuclear Factor 6 (HNF6) (AID 2282952). Particulars: HepG2 Attagene cis-factorial HNF6 reporter transcription; actives raise or lower the signal. The essentials: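 Cells are HepG2 carrying transiently transfected cis-promoter reporter units. Treatment lasts 24 h, after which reporter transcripts are reverse-transcribed, amplified, FAM-labelled and sized by capillary electrophoresis. DMSO serves as baseline.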
Sequence of Hepatocyte nuclear factor 6 (Homo sapiens) (Q9UBC0 whole entry, looked up): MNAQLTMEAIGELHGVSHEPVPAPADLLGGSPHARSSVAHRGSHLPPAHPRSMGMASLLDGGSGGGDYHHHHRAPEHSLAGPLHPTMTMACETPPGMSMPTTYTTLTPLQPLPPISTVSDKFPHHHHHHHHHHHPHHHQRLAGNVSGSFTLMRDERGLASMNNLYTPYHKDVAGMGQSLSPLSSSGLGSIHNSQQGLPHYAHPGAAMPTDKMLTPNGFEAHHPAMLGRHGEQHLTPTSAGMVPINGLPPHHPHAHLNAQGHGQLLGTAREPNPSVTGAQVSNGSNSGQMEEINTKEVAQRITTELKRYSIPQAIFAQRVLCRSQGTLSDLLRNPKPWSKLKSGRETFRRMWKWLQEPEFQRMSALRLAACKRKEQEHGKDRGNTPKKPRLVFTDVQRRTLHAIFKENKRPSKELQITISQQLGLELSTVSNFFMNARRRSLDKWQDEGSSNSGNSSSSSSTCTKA

Assay [9] addresses Heat shock factor protein 1 (Homo sapiens) (UniProt Q00613). As to the kind of experiment: ATG_HSE_CIS: Attagene CIS-FACTORIAL HepG2 Assay for human Heat Shock Transcription Factor 1 (HSE) (AID 2282953). Conditions: HepG2 HSE cis-reporter, Attagene RNA transcription; actives raise or lower the signal. The essentials: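 After a 24 h incubation with test chemical, transfected HepG2 cells were harvested for RNA; reporter transcripts were measured by RT-PCR and capillary electrophoresis. Values reflect gain or loss of signal relative to DMSO.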

Assay [10] is described as follows: ATG_MRE_CIS: Attagene CIS-FACTORIAL HepG2 Assay for human Metal Responsive Element (MRE) (AID 2282954). Particulars: HepG2 MRE cis-reporter transcription, Attagene multiplex; actives raise or lower the signal. The essentials:
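Transient MRTU transfection of HepG2 (FuGene 6); 24 h dosing; total RNA → oligo(dT) RT, PCR, 6-FAM primer extension, HpaI cut, CE. Bidirectional fit vs DMSO.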

The nature of assay [11]: ATG_PBREM_CIS: Attagene CIS-FACTORIAL HepG2 Assay for human Phenobarbital-responsive Enhancer Module (PBREM) (AID 2282955). Particulars: HepG2 PBREM cis-reporter, Attagene multiplexed transcription; actives raise or lower the signal. The essentials:
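After a 24 h incubation with test chemical, transfected HepG2 cells yield total RNA; reporter-specific RT-PCR products are fluorescently labelled, HpaI-digested and resolved by capillary electrophoresis against ROX size standards.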

The target of assay [12] is Paired box protein Pax-6 (Homo sapiens) (UniProt P26367). As to the kind of experiment: ATG_Pax6_CIS: Attagene CIS-FACTORIAL HepG2 Assay for human Paired Box 6 (PAX6) (AID 2282956). Particulars: HepG2 CIS-FACTORIAL PAX6 reporter transcription, RNA readout; actives raise or lower the signal. The procedure, abridged:
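Multiplexed cis-reporter HepG2 system; 24 h treatment; reporter mRNA read by RT-PCR/CE fluorescence; bidirectional fit vs DMSO.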

The nature of assay [13]: ATG_PXRE_CIS: Attagene CIS-FACTORIAL HepG2 Assay for human Pregnane X Receptor Element (PXRE) (AID 2282957). Conditions: HepG2 Attagene CIS-FACTORIAL PXRE reporter, mRNA; actives raise or lower the signal. The essentials:
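Multiplexed cis-reporter assay in transiently transfected human HepG2 cells; 24 h chemical exposure. Reporter transcripts quantified by RT-PCR with fluorescent labeling and capillary electrophoresis.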

Assay [14] is described as follows: ATG_PPRE_CIS: Attagene CIS-FACTORIAL HepG2 Assay for human Peroxisome Proliferator-activated Response Element (PPRE) (AID 2282958). Conditions: HepG2 PPRE cis-element reporter, Attagene transcription factor profiling; actives raise or lower the signal. The essentials:
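Multiplexed reporter transcription units under cis-regulatory promoters were transfected into HepG2 cells to capture endogenous factor activity. A 24 h incubation preceded RNA isolation and fluorescent RT-PCR fragment analysis.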

A short description of assay [15]: ATG_RORE_CIS: Attagene CIS-FACTORIAL HepG2 Assay for human RAR-related Orphan Receptor Element (RORE) (AID 2282959). Conditions: HepG2 Attagene cis-factorial RORE reporter, mRNA; actives raise or lower the signal. The essentials: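 Fluorescence intensity of reporter-specific cDNA fragments, separated by capillary electrophoresis, gives the signal. Source: HepG2 liver cells transiently transfected with cis-element reporters and exposed 24 h; DMSO-normalized bidirectional fit.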

The nature of assay [16]: ATG_Sox_CIS: Attagene CIS-FACTORIAL HepG2 Assay for human SRY-box transcription factor (SOX) (AID 2282960). Particulars: HepG2 Attagene cis-factorial SOX reporter, mRNA; actives raise or lower the signal. The procedure, abridged:
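After 24 h of chemical treatment, transfected HepG2 reporter cells are lysed for total RNA. Transcript levels come from RT-PCR with labelled primer extension and capillary electrophoresis, analysed bidirectionally versus DMSO.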

For assay [17], the target named is Transcription factor Sp1 (Homo sapiens) (UniProt P08047). In words: ATG_Sp1_CIS: Attagene CIS-FACTORIAL HepG2 Assay for human Specificity Protein 1 (Sp1) (AID 2282961). Conditions: HepG2 Sp1 cis-reporter transcription, actives raise or lower the signal. The procedure, abridged: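 Sp1-driven reporter mRNA, read as capillary electrophoresis fluorescence after RT-PCR, in transiently transfected HepG2 cells dosed for 24 h; signal change in either direction relative to DMSO.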
Sequence of Transcription factor Sp1 (Homo sapiens) (P08047 whole entry, looked up): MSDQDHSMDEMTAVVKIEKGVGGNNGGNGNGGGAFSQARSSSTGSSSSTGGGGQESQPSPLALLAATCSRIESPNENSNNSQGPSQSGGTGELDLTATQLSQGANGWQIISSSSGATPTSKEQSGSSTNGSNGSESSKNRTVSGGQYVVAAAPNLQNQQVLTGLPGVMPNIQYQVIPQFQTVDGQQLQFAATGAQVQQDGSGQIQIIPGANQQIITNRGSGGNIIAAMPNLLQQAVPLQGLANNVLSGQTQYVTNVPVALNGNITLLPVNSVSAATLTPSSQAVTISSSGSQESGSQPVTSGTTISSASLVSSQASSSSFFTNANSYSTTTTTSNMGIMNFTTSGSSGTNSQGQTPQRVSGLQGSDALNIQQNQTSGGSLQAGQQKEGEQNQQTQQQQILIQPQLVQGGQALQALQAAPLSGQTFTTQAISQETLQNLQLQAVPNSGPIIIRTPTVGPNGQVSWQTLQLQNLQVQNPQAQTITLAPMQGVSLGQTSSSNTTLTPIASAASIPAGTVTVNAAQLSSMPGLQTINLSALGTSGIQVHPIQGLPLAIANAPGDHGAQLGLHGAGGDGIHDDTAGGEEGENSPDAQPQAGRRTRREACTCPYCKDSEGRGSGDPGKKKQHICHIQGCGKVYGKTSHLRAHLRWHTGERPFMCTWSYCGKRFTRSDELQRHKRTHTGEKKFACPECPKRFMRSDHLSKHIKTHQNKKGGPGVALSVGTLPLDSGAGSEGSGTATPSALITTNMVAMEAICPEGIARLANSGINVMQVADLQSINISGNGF

A short description of assay [18]: ATG_SREBP_CIS: Attagene CIS-FACTORIAL HepG2 Assay for human Sterol Regulatory Element Binding (SREBP) (AID 2282962). Conditions: HepG2 Attagene cis-factorial SREBP reporter, mRNA; actives raise or lower the signal. The essentials: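 mRNA induction of transfected cis-promoter reporters in HepG2 cells, 24 h post-dose. Detection: RT-PCR with 6-FAM-labelled products, HpaI digest, capillary electrophoresis. DMSO served as negative control and baseline.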

The target of assay [19] is Signal transducer and activator of transcription 3 (Homo sapiens) (UniProt P40763). As to the kind of experiment: ATG_STAT3_CIS: Attagene CIS-FACTORIAL HepG2 Assay for human Signal Transducer and Activator of Transcription 3 (STAT3) (AID 2282963). Conditions: HepG2, Attagene cis-factorial STAT3 reporter transcription; actives raise or lower the signal. The essentials:
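Endogenous STAT3-responsive cis-element activity was read in transiently transfected HepG2 cells after 24 h treatment. Reporter transcripts were quantified via RT-PCR and capillary electrophoresis, with DMSO as negative control and bidirectional curve fitting.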

Assay [20] can be described thus: ATG_TA_CIS: Attagene CIS-FACTORIAL HepG2 Assay for human TA Basal Promoter (AID 2282964). Conditions: HepG2 Attagene CIS-factorial TA basal promoter reporter; actives raise or lower the signal. The essentials:
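Multiplexed mRNA reporter assay, HepG2, 24 h. Reporter cDNA amplified, 6-FAM primer-extended, HpaI-cut, CE-sized; DMSO = negative control and baseline.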

Structures are written as SMILES. Active and inactive are the calls of the source. Rule for the calls: active = hit-call score of the fitted dose curve at least 0.9, where 1 is the maximum; inactive = score below 0.9.

Sequence of Paired box protein Pax-6 (Homo sapiens) (P26367 whole entry, looked up): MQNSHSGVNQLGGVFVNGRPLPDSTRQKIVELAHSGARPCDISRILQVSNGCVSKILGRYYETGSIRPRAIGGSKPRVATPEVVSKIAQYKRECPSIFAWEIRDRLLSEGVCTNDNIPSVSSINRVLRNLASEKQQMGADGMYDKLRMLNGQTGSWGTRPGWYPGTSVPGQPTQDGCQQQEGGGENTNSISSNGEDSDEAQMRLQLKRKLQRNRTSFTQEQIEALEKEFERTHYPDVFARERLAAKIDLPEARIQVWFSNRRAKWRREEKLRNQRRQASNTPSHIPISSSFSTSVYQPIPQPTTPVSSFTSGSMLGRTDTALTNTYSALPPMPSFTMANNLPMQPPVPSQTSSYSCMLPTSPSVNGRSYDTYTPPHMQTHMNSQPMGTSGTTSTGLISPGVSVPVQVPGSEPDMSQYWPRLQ
Sequence of Heat shock factor protein 1 (Homo sapiens) (Q00613 whole entry, looked up): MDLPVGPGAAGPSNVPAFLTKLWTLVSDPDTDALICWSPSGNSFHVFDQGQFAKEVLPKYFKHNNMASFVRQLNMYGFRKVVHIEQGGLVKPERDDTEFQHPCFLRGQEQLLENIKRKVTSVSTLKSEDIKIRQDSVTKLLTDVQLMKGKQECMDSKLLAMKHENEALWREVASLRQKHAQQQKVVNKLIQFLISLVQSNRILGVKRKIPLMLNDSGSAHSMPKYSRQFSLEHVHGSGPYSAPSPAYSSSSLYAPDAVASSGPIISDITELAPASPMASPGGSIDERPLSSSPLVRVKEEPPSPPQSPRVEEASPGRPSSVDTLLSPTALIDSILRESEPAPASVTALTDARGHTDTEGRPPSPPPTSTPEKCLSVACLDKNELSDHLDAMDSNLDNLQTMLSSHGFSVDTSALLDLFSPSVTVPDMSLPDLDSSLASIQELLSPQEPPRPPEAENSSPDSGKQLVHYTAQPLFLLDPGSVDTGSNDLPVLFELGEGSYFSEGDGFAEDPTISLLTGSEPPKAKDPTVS
Sequence of Signal transducer and activator of transcription 3 (Homo sapiens) (P40763 whole entry, looked up): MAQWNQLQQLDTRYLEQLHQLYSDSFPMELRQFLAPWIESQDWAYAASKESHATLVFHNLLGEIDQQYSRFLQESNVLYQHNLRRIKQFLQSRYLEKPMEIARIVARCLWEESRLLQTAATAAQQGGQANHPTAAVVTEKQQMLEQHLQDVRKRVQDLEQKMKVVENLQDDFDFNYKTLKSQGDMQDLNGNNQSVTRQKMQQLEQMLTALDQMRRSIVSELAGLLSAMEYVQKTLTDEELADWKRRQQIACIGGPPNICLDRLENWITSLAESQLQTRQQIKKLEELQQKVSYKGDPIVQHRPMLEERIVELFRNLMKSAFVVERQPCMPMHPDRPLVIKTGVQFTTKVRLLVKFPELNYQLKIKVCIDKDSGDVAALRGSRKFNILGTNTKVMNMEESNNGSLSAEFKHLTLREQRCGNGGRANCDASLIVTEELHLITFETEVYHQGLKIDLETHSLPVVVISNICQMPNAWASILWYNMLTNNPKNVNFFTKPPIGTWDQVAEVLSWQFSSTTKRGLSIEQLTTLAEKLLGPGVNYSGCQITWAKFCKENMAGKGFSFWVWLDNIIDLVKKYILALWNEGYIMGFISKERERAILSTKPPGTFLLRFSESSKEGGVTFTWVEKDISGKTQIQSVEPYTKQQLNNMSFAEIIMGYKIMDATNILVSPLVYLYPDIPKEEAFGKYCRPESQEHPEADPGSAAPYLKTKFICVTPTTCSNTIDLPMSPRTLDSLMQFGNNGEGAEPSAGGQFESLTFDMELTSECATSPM

In the case of `CCN(CC)c1ccc(C=O)c(O)c1`, the call in assay [1], in assay [2], in assay [3], in [5], in [6] and in [7] was inactive. Besides, the call in [8], in [9], in [11], in assay [12], in assay [13] and in assay [14] was inactive. Besides, the compound was classed as inactive in [16], in assay [17], in assay [18], in assay [19] and in assay [20]. The half-maximal activity concentration (AC50) is 75.4 µM (active) in assay [4], 52.2 µM (active) in assay [10] and 38.1 µM (active) in assay [15].

Take `CCCC(=O)OCC(COC(=O)CCC)OC(=O)CCC`: the outcome in [1], in assay [2], in assay [3], in [5], in assay [6] and in [7] was inactive. Moreover, the call in assay [8], in [9], in assay [10], in assay [11], in assay [12] and in assay [14] was inactive. Also, the result in assay [15], in assay [16], in [17], in assay [18] and in assay [19] was inactive. The AC50 was 53 µM (active) in assay [4] and 0.0935 µM (active) in assay [13].

On to `O=C(O)C(F)(F)C(F)(F)C(F)(F)OC(F)(F)F`, for which the compound was classed as inactive in assay [1], in assay [2], in assay [3], in assay [4], in assay [5] and in assay [6]. The compound was called inactive in assay [7], in [8], in [9], in assay [10], in assay [11] and in assay [12]. Further, the outcome in assay [13], in assay [14], in assay [15], in assay [16], in assay [17] and in assay [18] was inactive. Moreover, the compound was classed as inactive in assay [19] and in assay [20].

Take `OCCCC(F)(F)C(F)(F)C(F)(F)C(F)(F)C(F)(F)C(F)(F)C(F)(F)C(F)(F)F`: the compound was called inactive in assay [1], in assay [2], in assay [3], in assay [5], in assay [6] and in assay [7]. Besides, the result in [8], in [9], in assay [10], in assay [11], in assay [13] and in assay [15] was inactive. The compound was called inactive in assay [16], in [17], in assay [18], in [19] and in [20]. Moreover, the AC50 is 50 µM (active) in [4], 29.9 µM (active) in assay [12] and 20.9 µM (active) in [14].

Regarding `FC(F)(F)C(F)(F)C(F)(F)C(F)(F)C(F)(F)C(F)(F)C(F)(F)CCI`, the compound was classed as inactive in assay [1], in assay [2], in assay [3], in assay [4], in assay [5] and in [6]. Also, the compound was classed as inactive in assay [7], in assay [8], in assay [9], in assay [10], in assay [11] and in [12]. The compound was called inactive in assay [13], in assay [14], in assay [15], in assay [16], in assay [17] and in [18]. For the same compound, in assay [20], the outcome was inactive.

Regarding `CCOC(=O)C1CC(=O)C(=C(O)C2CC2)C(=O)C1` (stereo not drawn), the compound was classed as inactive in [1], in assay [2], in assay [3], in assay [4], in assay [5] and in [6]. Also, the compound was called inactive in assay [7], in assay [8], in assay [9], in assay [10], in [11] and in assay [12]. The compound was classed as inactive in assay [14], in [15], in [16], in assay [17], in [18] and in assay [19]. In assay [20], the outcome was inactive. For the same compound, in assay [13], the AC50 is 77.3 µM (active).

With `CC(C)OC=O`, the compound was classed as inactive in assay [1], in assay [2], in assay [3], in assay [4], in assay [5] and in assay [6]. Also, the outcome in assay [7], in assay [8], in [9], in assay [10], in [11] and in assay [12] was inactive. In addition, the outcome in assay [13], in assay [14], in [15], in assay [16], in [17] and in assay [18] was inactive. Further, the outcome in assay [19] and in assay [20] was inactive.

Source of the values: PubChem BioAssay (EPA / NIEHS).
